Assay results from PubChem BioAssay (NCATS).
Results filed as inconclusive are left out. Where a call stands in place of a potency, no number is given. Active and inactive are the calls of the source. Calls come from the whole dose curve; as a rule, active = well fitted cell-killing curve with a large enough effect; inconclusive = small, poorly fitted or top-dose-only effect; inactive = flat fitted curve, though single readings scatter.

test: Cell Viability - LYMP2-013 (AID 970); settings: LYMP2-013 lymphoblastoid cells viability; series mostly up to 92.2 µM;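 note: cells exposed to compound for 24 h at 37 °C; nearly all actives have a fitted effect of over 55% in size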
Excerpt: NIH Chemical Genomics Center [NCGC]
NIH Molecular Libraries Screening Centers Network [MLSCN]
National Institutes of Environmental Health Sciences [NIEHS]
National Toxicology Program [NTP]
We have developed a 1536-well cell-based assay for quantitative high throughput screening (qHTS) against a number of cell lines to determine in vitro cytotoxicity of small molecules. This particular assay uses a human lymphoblastoid cell line (LYMP2-013) purchased from Coriell Institute for Medical Research.
NCGC Assay Protocol Summary:
The CellTiter-Glo luminescent cell viability assay (Promega) is a homogeneous method to measure the number of viable cells in culture. The end point readout of this assay is based on quantitation of intracellular ATP, an indicator of metabolic activity, using the luciferase reaction. Luciferase catalyzes the oxidation of beetle Luciferin to oxyluciferin and light in the presence of ATP. The luminescent signal is proportional to amount of ATP present.
Using the CellTiter-Glo luminescent cell viability assay, the amount of cellular ATP was measured in the lymphoblastoid cell line with complete culture medium following compound treatment for 24 hours. The assay was performed in opaque white Kalypsys 1536-well plates. In the screen, tetraoctylammonium bromide was used as positive control. Library compounds were measured for their ability to cause acute toxicity in the cell line, as reflected by a decrease in intracellular ATP levels, in a concentration-dependent manner. […] AC50 values were determined from concentration-response data modeled with the standard Hill equation.
qHTS protocol for CellTiter Glo lymphoblastoid cellular assay
[Step] [Parameter] [Value] [Description]
1. Reagent; 5 uL; 2500 lymphoblastoid cells/well
2. Time; 5 hr; 37 C incubation
4. Controls; 23 nL; Tetraoctylammonium bromide 6.4pM to 92 uM
5. Time; 24 hr; 37 C incubation
6. Reagent; 5 uL; CellTiter Glo reagent
7. Time; 30 min; Room Temperature
8. Detection; Luminescence; Viewlux plate reader
Keywords: cell viability, cytotoxicity, lymphoblastoid cell line, luminescence, NTPHTS, NTPHTS_NCGC, NIEHS, DSSTox, MLSMR, MLSCN, NIH Roadmap, qHTS, NCGC
Potency is the fitted concentration of half-maximal effect.

SMILES	Potency
CC(C)CC(C)N (stereo not given)	inactive
CC(Cl)CCl (stereo not given)	inactive
Nc1ccc(Cc2ccc(N)c(Cl)c2)cc1Cl	inactive
CCCC[N+](=O)[O-]	inactive
O=C(Cl)OCc1ccccc1	inactive
CCOP(=S)(OCC)SCCSCC	inactive
ClC(Cl)Br	inactive
O=C(O)c1cccc(Cl)c1	inactive
CCC/C=N/O	inactive
O=[N+]([O-])c1c(Cl)c(Cl)c(Cl)c(Cl)c1Cl	inactive
CCC(Cl)[N+](=O)[O-] (stereo not given)	inactive
Nc1ccc(Oc2ccc(N)cc2)cc1	inactive
CNC(=O)O/N=C/C(C)(C)S(C)=O (stereo not given)	inactive
Cc1cc(N=Nc2ccccc2C)ccc1N	inactive
O=C(O)CBr	inactive
O=C(O)c1cc(Cl)ccc1Cl	inactive
CCCCOC(=O)c1ccccc1N	inactive
ClCCOCCCl	inactive
Nc1ccc([N+](=O)[O-])cc1N	inactive
[O-][Cl+]O	inactive

SMILES	Potency
Oc1cccc(Cl)c1	inactive
CN(C)c1ccc(N)cc1	79.4 µM (active)
O=[N+]([O-])c1cccc2c([N+](=O)[O-])cccc12	inactive
CCCBr	inactive
Cc1cc(C)cc(OP(=O)(Oc2cc(C)cc(C)c2)Oc2cc(C)cc(C)c2)c1	inactive
CCCN(CCC)c1c([N+](=O)[O-])cc(C(F)(F)F)cc1[N+](=O)[O-]	inactive
CC(C)[N+](=O)[O-]	inactive
C=CCCC#N	inactive
CCSC(=O)N1CCCCCC1	inactive
C/C=C/CC#N	inactive
CC(=O)NNc1ccccc1	inactive
Brc1cccc(-c2ccccc2)c1	inactive
c1ccc(Nc2ccc(Nc3ccccc3)cc2)cc1	inactive
CN(C)c1ccc(N=Nc2ccccc2)cc1	inactive
Clc1cccc2ccccc12	inactive
CC(C)(C)C(O)(CCc1ccc(Cl)cc1)Cn1cncn1 (stereo not given)	inactive
COC(=O)Nc1nc2ccccc2[nH]1	inactive
Cc1cnc[nH]1	inactive
CSSC	inactive
N#C/C=C/C#N	39.8 µM (active)
